Where a chain is given by its changes, count along the chain named.

These results are taken from paper PMC9838217, “Structure of SALL4 zinc finger domain reveals link between AT-rich DNA binding and Okihiro syndrome”.

Holding throughout (experiment): HT-SELEX; high values mean tight binding
Common to all, as to details: protein: recombinant; vector His6-GST; dsDNA, one strand shown

One assay deals with T1, SALL4 ZFC4 WT (HT-SELEX) (Mus musculus, UniProt Q8BX22 870-940).
T1 sequence: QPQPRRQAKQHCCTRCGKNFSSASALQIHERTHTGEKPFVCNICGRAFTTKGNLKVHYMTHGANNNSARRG
The method, boiled down: (§1)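 Residues 870–940 of mouse SALL4, forming zinc finger cluster 4, were expressed recombinantly, purified, and 1 µg was incubated with library DNA (1.5 µg first cycle, 200 ng later) in 100 µl of 10 mM Tris–HCl pH 7.5, 50 mM NaCl, poly(dI-dC) and DTT for 10 min at room temperature. Washed Ni2+ bead-captured complexes were PCR-amplified and reselected for up to 6 cycles in triplicate, and the products were sequenced on MiSeq and scanned for 6-mers. Binding signal is the fold change in each canonical k-mer's read fraction compared with the initial random library.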

Assay [1] concerns the target T2, SALL4 ZFC4 R900W (HT-SELEX) (Mus musculus, UniProt Q8BX22 870-940, R900W).
T2 sequence: T1 sequence with R31W
The method, boiled down: as §1

The target in assay [2] is T3, SALL4 ZFC4 G921D (HT-SELEX) (Mus musculus, UniProt Q8BX22 870-940, G921D).
T3 sequence: T1 sequence with G52D
The essentials: as §1

Turning to AGTCTG, the binding signal with SALL4 ZFC4 WT (HT-SELEX) stood at 0.76 ± 0.0287 fold-change vs cycle 0; in assay [1], 0.869 ± 0.0157 fold-change vs cycle 0; in assay [2], 0.92 ± 0.0107 fold-change vs cycle 0.

Consider GGAACA, for which the binding signal in the assay with SALL4 ZFC4 WT (HT-SELEX) turned out to be 0.762 ± 0.0355 fold-change vs cycle 0; in assay [1], 0.882 ± 0.0371 fold-change vs cycle 0; in assay [2], 0.956 ± 0.0475 fold-change vs cycle 0.

As to CGTCAA, the binding signal was 0.564 ± 0.0126 fold-change vs cycle 0 in the assay with SALL4 ZFC4 WT (HT-SELEX), 0.667 ± 0.0148 fold-change vs cycle 0 in assay [1] and 0.765 ± 0.0373 fold-change vs cycle 0 in assay [2].

For ACCCGA, the binding signal with SALL4 ZFC4 WT (HT-SELEX) worked out at 0.382 ± 0.00644 fold-change vs cycle 0; in assay [1], 0.46 ± 0.0102 fold-change vs cycle 0; in assay [2], 0.576 ± 0.0588 fold-change vs cycle 0.

Turning to GAACCC, the values for the binding signal (with SALL4 ZFC4 WT (HT-SELEX); in assay [1]; in assay [2]) were 0.462 ± 0.0176 fold-change vs cycle 0, 0.565 ± 0.0113 fold-change vs cycle 0 and 0.668 ± 0.0409 fold-change vs cycle 0, respectively.

GCTCAC: the binding signal with SALL4 ZFC4 WT (HT-SELEX) is 0.361 ± 0.0205 fold-change vs cycle 0; in assay [1], 0.415 ± 0.0136 fold-change vs cycle 0; in assay [2], 0.554 ± 0.021 fold-change vs cycle 0.

As to GAATAC, the figures for the binding signal (in the assay with SALL4 ZFC4 WT (HT-SELEX); in assay [1]; in assay [2]) were 1.29 ± 0.026 fold-change vs cycle 0, 1.41 ± 0.0467 fold-change vs cycle 0 and 1.34 ± 0.07 fold-change vs cycle 0, respectively.

Regarding AAGTGC, the figures for the binding signal (in the assay with SALL4 ZFC4 WT (HT-SELEX); in assay [1]; in assay [2]) were 0.551 ± 0.0359 fold-change vs cycle 0, 0.63 ± 0.00993 fold-change vs cycle 0 and 0.76 ± 0.0221 fold-change vs cycle 0, respectively.

Consider GAAACA, for which the binding signal was 1.23 ± 0.0252 fold-change vs cycle 0 with SALL4 ZFC4 WT (HT-SELEX), 1.33 ± 0.0252 fold-change vs cycle 0 in assay [1] and 1.29 ± 0.046 fold-change vs cycle 0 in assay [2].

Take AAGCGT: the binding signal with SALL4 ZFC4 WT (HT-SELEX) turned out to be 0.524 ± 0.0507 fold-change vs cycle 0; in assay [1], 0.607 ± 0.0218 fold-change vs cycle 0; in assay [2], 0.726 ± 0.0141 fold-change vs cycle 0.

Regarding CCAGAC, the binding signal was found to be 0.368 ± 0.0286 fold-change vs cycle 0 with SALL4 ZFC4 WT (HT-SELEX), 0.471 ± 0.0141 fold-change vs cycle 0 in assay [1] and 0.553 ± 0.0511 fold-change vs cycle 0 in assay [2].

On to AAATAA, for which the binding signal in the assay with SALL4 ZFC4 WT (HT-SELEX) came to 3.25 ± 0.208 fold-change vs cycle 0; in assay [1] it was 2.56 ± 0.166 fold-change vs cycle 0; in assay [2], 2.14 ± 0.25 fold-change vs cycle 0.

On to CACCCA, for which the figures for the binding signal (in the assay with SALL4 ZFC4 WT (HT-SELEX); in assay [1]; in assay [2]) were 0.431 ± 0.034 fold-change vs cycle 0, 0.488 ± 0.0313 fold-change vs cycle 0 and 0.59 ± 0.0722 fold-change vs cycle 0, respectively.

Turning to CCTGGA, the binding signal with SALL4 ZFC4 WT (HT-SELEX) came to 0.496 ± 0.0295 fold-change vs cycle 0; in assay [1] it was 0.556 ± 0.0141 fold-change vs cycle 0; in assay [2], 0.647 ± 0.0202 fold-change vs cycle 0.

For CTATAG, the binding signal with SALL4 ZFC4 WT (HT-SELEX) is 1.37 ± 0.136 fold-change vs cycle 0; in assay [1], 1.45 ± 0.0344 fold-change vs cycle 0; in assay [2] it was 1.35 ± 0.128 fold-change vs cycle 0.

Consider AGCTTA, for which the binding signal in the assay with SALL4 ZFC4 WT (HT-SELEX) is 1.21 ± 0.0616 fold-change vs cycle 0; in assay [1] it was 1.28 ± 0.0778 fold-change vs cycle 0; in assay [2], 1.27 ± 0.0883 fold-change vs cycle 0.

Turning to AAAAGG, the binding signal is 1.08 ± 0.0719 fold-change vs cycle 0 in the assay with SALL4 ZFC4 WT (HT-SELEX), 1.25 ± 0.064 fold-change vs cycle 0 in assay [1] and 1.18 ± 0.0579 fold-change vs cycle 0 in assay [2].

CCTGAC: the binding signal with SALL4 ZFC4 WT (HT-SELEX) amounted to 0.451 ± 0.0407 fold-change vs cycle 0; in assay [1], 0.547 ± 0.0213 fold-change vs cycle 0; in assay [2], 0.654 ± 0.0358 fold-change vs cycle 0.

For the sequence ACTTTC, the binding signal in the assay with SALL4 ZFC4 WT (HT-SELEX) is 1.28 ± 0.0405 fold-change vs cycle 0; in assay [1] it was 1.42 ± 0.0806 fold-change vs cycle 0; in assay [2], 1.37 ± 0.0709 fold-change vs cycle 0.

As to AAGATT, the results for the binding signal (in the assay with SALL4 ZFC4 WT (HT-SELEX); in assay [1]; in assay [2]) were 2.05 ± 0.0988 fold-change vs cycle 0, 2.08 ± 0.121 fold-change vs cycle 0 and 1.88 ± 0.183 fold-change vs cycle 0, respectively.

With CTACTA, the binding signal with SALL4 ZFC4 WT (HT-SELEX) was determined as 1.31 ± 0.0478 fold-change vs cycle 0; in assay [1], 1.47 ± 0.0658 fold-change vs cycle 0; in assay [2], 1.39 ± 0.0974 fold-change vs cycle 0.

As to GAGAAC, the binding signal is 0.84 ± 0.00885 fold-change vs cycle 0 with SALL4 ZFC4 WT (HT-SELEX), 1 ± 0.0376 fold-change vs cycle 0 in assay [1] and 1.04 ± 0.00942 fold-change vs cycle 0 in assay [2].

As for ACACAA, the binding signal with SALL4 ZFC4 WT (HT-SELEX) was found to be 1.07 ± 0.0495 fold-change vs cycle 0; in assay [1], 1.2 ± 0.0676 fold-change vs cycle 0; in assay [2], 1.19 ± 0.0605 fold-change vs cycle 0.

As for AGATCC, the binding signal stood at 0.821 ± 0.0254 fold-change vs cycle 0 with SALL4 ZFC4 WT (HT-SELEX), 0.949 ± 0.0348 fold-change vs cycle 0 in assay [1] and 1.045 ± 0.00383 fold-change vs cycle 0 in assay [2].

Consider AATATG, for which the values for the binding signal (with SALL4 ZFC4 WT (HT-SELEX); in assay [1]; in assay [2]) were 2.8 ± 0.213 fold-change vs cycle 0, 1.83 ± 0.0804 fold-change vs cycle 0 and 1.66 ± 0.102 fold-change vs cycle 0, respectively.

In the case of AGGTAG, the binding signal with SALL4 ZFC4 WT (HT-SELEX) turned out to be 0.817 ± 0.0419 fold-change vs cycle 0; in assay [1], 0.986 ± 0.0401 fold-change vs cycle 0; in assay [2] it was 0.998 ± 0.0166 fold-change vs cycle 0.

Take AGATTC: the values for the binding signal (with SALL4 ZFC4 WT (HT-SELEX); in assay [1]; in assay [2]) were 1.34 ± 0.0579 fold-change vs cycle 0, 1.42 ± 0.0466 fold-change vs cycle 0 and 1.39 ± 0.0922 fold-change vs cycle 0, respectively.

Take CTTACC: the binding signal with SALL4 ZFC4 WT (HT-SELEX) amounted to 0.909 ± 0.0427 fold-change vs cycle 0; in assay [1], 1.06 ± 0.0534 fold-change vs cycle 0; in assay [2] it was 1.02 ± 0.0246 fold-change vs cycle 0.

As to CACTGC, the binding signal came to 0.334 ± 0.0238 fold-change vs cycle 0 with SALL4 ZFC4 WT (HT-SELEX), 0.388 ± 0.00394 fold-change vs cycle 0 in assay [1] and 0.511 ± 0.0704 fold-change vs cycle 0 in assay [2].

Take AGATGG: the binding signal in the assay with SALL4 ZFC4 WT (HT-SELEX) is 0.853 ± 0.0339 fold-change vs cycle 0; in assay [1], 0.933 ± 0.00507 fold-change vs cycle 0; in assay [2], 0.962 ± 0.0157 fold-change vs cycle 0.
